# High-throughput results (PubChem)
# Luciferase inh = Firefly luciferase inhibition profiling of diverse chemical library using quantitative high-throughput screening; Luciferin 4-monooxygenase (Photinus pyralis), P08659; purified P. pyralis luciferase, luminescence, biochemical; Potency, µM (titrated, usually from 115 µM), actives largely listed as inhibitors; 76,000 compounds, 2.5% hits; AID 1347043, 2019; also: nearly all actives have a fitted effect of over 65% in size
# Target sequence (P08659 whole entry, looked up): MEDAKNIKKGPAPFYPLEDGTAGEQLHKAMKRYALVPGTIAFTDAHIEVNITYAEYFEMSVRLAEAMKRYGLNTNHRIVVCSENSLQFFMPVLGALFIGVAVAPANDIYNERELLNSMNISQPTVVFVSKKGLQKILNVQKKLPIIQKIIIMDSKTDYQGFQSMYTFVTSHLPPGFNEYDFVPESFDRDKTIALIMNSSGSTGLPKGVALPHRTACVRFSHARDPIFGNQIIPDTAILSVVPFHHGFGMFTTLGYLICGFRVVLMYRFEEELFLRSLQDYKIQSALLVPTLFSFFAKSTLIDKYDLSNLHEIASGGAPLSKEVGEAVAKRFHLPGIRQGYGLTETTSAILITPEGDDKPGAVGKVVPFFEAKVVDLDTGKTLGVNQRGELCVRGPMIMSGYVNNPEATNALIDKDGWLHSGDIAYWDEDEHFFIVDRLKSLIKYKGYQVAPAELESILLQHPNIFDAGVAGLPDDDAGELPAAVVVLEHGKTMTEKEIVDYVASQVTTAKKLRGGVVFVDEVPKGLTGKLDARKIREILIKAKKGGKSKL
#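 Luminescence read by CCD imager after adding enzyme (10nM final) to wells holding compound, titrated in qHTS. Substrates 10uM each D-luciferin and ATP; buffer 50mM Tris acetate pH 7.5, 10mM Mg acetate, Tween-20, BSA.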
# hNpr1 antagonist = Natriuretic polypeptide receptor (hNpr1) antagonism - Primary qHTS. Potency, µM (titrated, usually from 46.3 µM), without a hit: at the highest dose activity change, negative = inhibition, usual class: inhibitors. Atrial natriuretic peptide receptor 1 (Homo sapiens), P16066. HEK293 hNpr1 GloSensor cGMP, ANP-stimulated luminescence. AID 1347048, 2019. 76,000 compounds, 1.6% hits; calls by dose curve; also: nearly all actives have a fitted effect of over 60% in size
#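 Compound pre-incubated 30 min at room temperature on GloSensor-loaded HEK293 cells stably carrying hNpr1 and the pGS-40F cGMP biosensor. Stimulation uses hNppA at 0.1 nM final; luminescence is taken at baseline and 20 min post-agonist.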
# 3T3 cytotox = Cytotoxic Profiling in NIH 3T3 Cell Line of Diverse Libraries Using Quantitative High-Throughput Screening; NIH 3T3 viability, CellTiter-Glo ATP luminescence, 48-72 h; Potency, µM (top dose mostly 96.7 µM), for the others: at the highest dose activity change, negative = cytotoxicity, hits mostly inhibitors; 94,000 compounds, 4.3% hits; also: nearly all actives have a fitted effect of over 55% in size
#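 ATP-dependent luminescence (CellTiter-Glo) served as the viability signal for NIH 3T3 cells treated with compound for 48 or 72 hr at 37 °C.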
# GPT2 inhibitor = Primary qHTS assay for inhibitors of Glutamate pyruvate transaminase 2 (GPT2); Recombinant GPT2, coupled pyruvate oxidase/HRP Amplex Red fluorescence; Alanine aminotransferase 2 (Homo sapiens), Q8TD30; 100,000 compounds, 0.25% hits; Potency, µM (series often up to 57.7 µM), inactives show at the highest dose activity change, negative = inhibition, most hits filed as inhibitors; also: nearly all actives have a fitted effect of over 60% in size
#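 GPT2 10ng/uL, a-KG 250uM, L-Ala 2mM, HEPES pH7.5 + 0.0001% Tween; 30 min RT. Then Amplex mix (PO/HRP/ThPP), 30 min RT dark, fluorescence. AOA 50uM used as positive control.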
# HEK293 tox = Cytotoxic Profiling in HEK 293 Cell Line of Diverse Libraries Using Quantitative High-Throughput Screening; 94,000 compounds, 6.6% hits; HEK 293 viability, ATP luminescence (CellTiter-Glo), 48-72 h; Potency, µM (series often up to 115 µM), without a hit: at the top dose activity change, negative = cytotoxicity, hits mostly inhibitors; also: nearly all actives have a fitted effect of over 60% in size
#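 Read-out: CellTiter-Glo ATP luminescence. Cells: HEK 293, 250 cells/well. Exposure: 48 or 72 hr, 37 degree Celsius.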
# Starred values were filed as active, the others as inactive; i = inactive; ? = inconclusive; . = not tested or not shown; [ ] = remark or other dose. An excerpt weighted towards active compounds, which were near 10% of everything screened. Unless noted, calls follow the shape of the dose curve; as a rule, active = well fitted curve in the direction sought with a large enough effect; inconclusive = small, poorly fitted or top-dose-only effect, or another doubt; inactive = no such curve, though single readings can be large; an effect the other way counts as inactive or inconclusive. % is scaled to controls: 0 for no effect and ±100 for the full control effect; potency is read from the fitted curve at half-maximal effect.
SMILES,Luciferase inh,hNpr1 antagonist,3T3 cytotox,GPT2 inhibitor,HEK293 tox
COc1cc(C)c(-c2nc(CN3CCCC(CN)C3)c(C)o2)cc1C (centres undefined),i,-2%,25µM*,-21%,32µM*
Cc1nc2c(c(-c3ccc(Cl)cc3)n1)CCN([S+](=O)([O-])c1cccc(C(F)(F)F)c1)CC2,i,-3%,-19%,1%,-25%
CCC(C)/C=C(C)/C=C/C1=CC2=CC(=O)C3(C)OC(C)(O)C(C(=O)OC)C3C2=CO1 (centres undefined),.,.,.,i,.
COc1ccc(CCNC(=O)c2cn3cc(-c4cccc(OC)c4)sc3n2)cc1,.,.,?,-5%,?
O=C(Cc1ccc(F)cc1)N1CCC(n2cc(-c3nc(-c4ccccc4)no3)nn2)C1 (centres undefined),?,-24%,-22%,1%,?
Cc1cc(S(=O)(=O)N2CCc3nn(C)c(=O)n3CC2)ccc1Cl,i,0%,-9%,i,-3%
COc1ccc(Nc2ccnc(N3CCC(NC(=O)C4CC4)CC3)n2)cc1,.,.,-20%,i,?
O=C1NCCOCCCN(C(=O)Nc2ccc3c(c2)OCCO3)[C@H]2CCCC[C@@H]12,32µM*,-18%,2%,i,3%
COc1ccc(Nc2ncc(-c3cccnc3)c3c2OCC3)cc1,13µM*,12%[70.6 µM],?,i,?
CSc1ccc(NC(=O)c2cc(-c3ccc[nH]3)n[nH]2)cc1,4.5µM*,-2%,-10%,i,-25%
O=C(NCC1CCCN(C(=O)c2ccsc2)C1)c1ccc(-c2ccccc2)cc1 (centres undefined),?,?,?,i,45µM*
COC(=O)N1CCCC(N2C(=O)c3c(c(C)nn3-c3ccccc3)C2C)C1 (centres undefined),.,.,-26%,.,?
O=C(NCCc1cccs1)c1cc2n(n1)CC(c1ccc(Cl)cc1)OC2 (centres undefined),i,?,?,i,?
COc1cccc(CN2Cc3nc(-c4cccc(O)c4)ccc3OCC2=O)c1,i,-22%[70.6 µM],?,-9%[88.5 µM],100µM*
O=C(NCc1ccccc1)c1nc2sccn2c1-c1ccncc1,.,.,?,-23%[88.5 µM],112µM*
O=C(c1ccccc1F)N1CCN(c2cc(-c3ccc(F)cc3)[nH]n2)CC1,i,?,?,i,?
COc1ccc(NC(=O)Cn2nc3n(c2=O)CCCC3)c(OC)c1,i,-1%,i,i,16%
CN1CCN(c2ncccc2CNC(=O)[C@H]2[C@@H]3C=C[C@@]4(CN(C)C(=O)[C@@H]24)O3)CC1,i,0%,-21%,i,-12%
CC(=O)N[C@H]1C[C@@H](Cc2cc(CN(C)c3ccccc3)on2)C1(C)C,i,-14%[70.6 µM],-22%[174 µM],-28%[88.5 µM],79µM*
C#CCNC(=O)c1nc(-c2cccnc2)c2ccccn12,i,0%[70.6 µM],89µM*,i,-23%[172 µM]
Fc1ccc(-c2noc([C@@H]3Cc4nc[nH]c4CN3Cc3ccccc3)n2)cc1Cl,i,-26%[70.6 µM],71µM*,i,71µM*
CC(=O)NC1CCN(Cc2cccc(-c3cccc(C)c3)c2)CC1,.,.,100µM*,i,?
CCCOc1cccc(-c2nc(C(=O)NCC)cs2)c1,i,-18%,?,-5%,32µM*
COc1ccc(C)cc1NC(=O)Cn1nc2c(cc1=O)CCCCC2,i,2%,-1%,4%,3%
CN(C)c1ccc(-c2nnc([C@H]3CCN(CC4CCCCC4)C3)o2)cc1,?,0%[70.6 µM],?,-24%[88.5 µM],100µM*
SMILES,Luciferase inh,hNpr1 antagonist,3T3 cytotox,GPT2 inhibitor,HEK293 tox
Cc1ccc(CNC[C@H]2O[C@H](Cc3cc(CN(C)Cc4ccccc4)on3)CC[C@@H]2O)cc1,i,-16%,?,0%,?
Cc1ccccc1-c1nc(N2CCOCC2)cc2c1CN(Cc1cnn(C)c1)C2=O,i,0%[70.6 µM],?,-15%[88.5 µM],?
CN(CC1(C)CCOCC1)C(=O)c1ccc2c(c1)OCO2,i,-11%,i,3%,7%
CC1=C[C@@H](CNC(=O)C2CC2)[C@H](C(C)C)C[C@H]1Cc1nnc(-c2cncn2C)o1,i,5%[70.6 µM],?,3%[88.5 µM],?
COc1ccc(CCC(=O)N2CCCC(Cn3c(C)cnc3-c3ccncc3)C2)cc1 (centres undefined),.,.,-21%,i,-5%
Cc1cnc(C2CC2)n1C1CCN(S(C)(=O)=O)CC1,i,-5%,-11%,2%,i
Cc1ccc(NC(=O)c2ccc3c(c2)N(C)C2CCCCCN2C3=O)cc1F (centres undefined),i,0%,?,-2%,32µM*
CC1=C[C@@H](CNC(=O)CCCC(=O)O)[C@H](C(C)C)C[C@H]1Cc1nc2ccncc2[nH]1,i,-1%[70.6 µM],-19%[174 µM],-9%[88.5 µM],-10%[172 µM]
COC(=O)CNC(=O)c1nc(-c2ccc(Cl)nc2)c2ccccn12,.,.,?,-7%,3%
O=C(CCC1CCN(C(=O)c2ccccc2)CC1)NCCN1CCCCC1,i,-5%,-2%,?,-17%
Cc1nn(-c2ccccc2)c2c1C(C)N(C1CN(C(=O)NC3CCCC3)C1)C2=O (centres undefined),.,.,28µM*,.,?
CN(Cc1cccc(C(F)(F)F)c1)C(=O)c1ccccc1Cl,i,-4%[70.6 µM],89µM*,i,56µM*
COCCn1ccc2c(C3=CCOCC3)nc(-c3cccc4[nH]ccc34)cc21,i,-1%[70.6 µM],50µM*,?,28µM*
CN1C[C@@H](NC(=O)c2ccccn2)C[C@H]1c1nc(-c2ccc(OC(F)(F)F)cc2)no1,i,-25%[70.6 µM],?,-10%[88.5 µM],79µM*
CC(C)C(=O)NCCc1noc(-c2ccccc2)n1,i,2%,-2%,i,5%
CC(=O)c1ccc(NC(=O)N2C[C@@H]3C[C@H](C2)c2ccc(NC(=O)Nc4cccc(F)c4)c(=O)n2C3)cc1,35µM*,1%,-21%,i,-1%
COC1C(=O)N(C2CCN(S(=O)(=O)Cc3ccccc3)CC2)C12CCOCC2 (centres undefined),i,-1%,-8%,i,i
O=C(COc1ccccc1)N1CCOc2ccc(CN3CCc4ccccc4C3)cc2C1,i,?,?,i,32µM*
